Experiments:
Test in all cases: log2 ratio of Biotin-Ahx-Ub-VS probe labelling (fragment/DMSO); higher = less target engagement (more negative = stronger competition), active = hit call of the paper (q ≤ 0.05, log2 ratio ≤ -1)
Conditions in all cases: compound concentration: 200 uM; treatment time: 3 h
[1] = molecular target: T1, USP19 (UniProt O94966)
T1 sequence (whole entry): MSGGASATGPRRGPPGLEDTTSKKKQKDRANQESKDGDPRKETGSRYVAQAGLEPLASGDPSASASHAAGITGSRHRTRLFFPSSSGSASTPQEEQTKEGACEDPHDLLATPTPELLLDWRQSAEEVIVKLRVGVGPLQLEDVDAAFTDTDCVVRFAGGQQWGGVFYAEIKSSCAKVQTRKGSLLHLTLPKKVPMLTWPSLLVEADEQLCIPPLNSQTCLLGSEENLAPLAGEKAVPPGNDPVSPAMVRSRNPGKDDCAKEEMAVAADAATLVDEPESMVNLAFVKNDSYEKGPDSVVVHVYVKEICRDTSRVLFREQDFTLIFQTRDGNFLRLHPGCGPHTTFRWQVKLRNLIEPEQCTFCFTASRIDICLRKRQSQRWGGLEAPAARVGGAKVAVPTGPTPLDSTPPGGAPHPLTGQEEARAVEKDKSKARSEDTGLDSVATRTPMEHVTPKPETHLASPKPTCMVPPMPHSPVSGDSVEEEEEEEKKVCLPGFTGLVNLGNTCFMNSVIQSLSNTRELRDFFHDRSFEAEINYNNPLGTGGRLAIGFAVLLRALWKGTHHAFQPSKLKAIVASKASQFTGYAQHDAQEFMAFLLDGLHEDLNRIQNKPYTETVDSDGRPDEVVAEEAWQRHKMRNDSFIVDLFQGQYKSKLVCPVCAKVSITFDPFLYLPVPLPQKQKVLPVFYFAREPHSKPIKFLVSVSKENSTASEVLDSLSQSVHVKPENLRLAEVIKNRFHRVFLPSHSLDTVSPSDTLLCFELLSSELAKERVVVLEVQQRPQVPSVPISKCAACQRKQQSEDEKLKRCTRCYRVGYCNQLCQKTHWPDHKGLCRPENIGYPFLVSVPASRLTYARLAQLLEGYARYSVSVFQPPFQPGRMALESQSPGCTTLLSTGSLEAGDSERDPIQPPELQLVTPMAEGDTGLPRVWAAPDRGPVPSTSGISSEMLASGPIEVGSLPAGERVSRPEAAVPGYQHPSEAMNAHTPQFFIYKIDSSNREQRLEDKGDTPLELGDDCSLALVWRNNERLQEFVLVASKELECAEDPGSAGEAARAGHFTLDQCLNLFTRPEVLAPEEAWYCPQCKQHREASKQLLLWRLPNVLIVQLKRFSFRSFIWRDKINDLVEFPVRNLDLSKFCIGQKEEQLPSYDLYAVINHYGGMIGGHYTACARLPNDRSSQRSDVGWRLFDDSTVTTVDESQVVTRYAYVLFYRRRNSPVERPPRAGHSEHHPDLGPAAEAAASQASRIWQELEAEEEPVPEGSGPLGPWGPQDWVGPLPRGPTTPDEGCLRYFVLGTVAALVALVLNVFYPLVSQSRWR
Procedure, shortened: (§1)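 The table lists average log2 ratios of fragment over vehicle, from an unpaired t-test on global-median-normalised Spectronaut label-free quantities. Proteins with ≥2 unique peptides were used. Samples were HEK293T lysate (495 µg) treated in triplicate with fragment at 200 µM or vehicle for 3 h, then with Biotin-Ahx-Ub-VS (0.5 µM final) for 1 h, with labelled DUBs NeutrAvidin-enriched and run by diaPASEF LC-MS/MS.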

[2] = molecular target: T2, USP22 (UniProt Q9UPT9)
T2 sequence (whole entry): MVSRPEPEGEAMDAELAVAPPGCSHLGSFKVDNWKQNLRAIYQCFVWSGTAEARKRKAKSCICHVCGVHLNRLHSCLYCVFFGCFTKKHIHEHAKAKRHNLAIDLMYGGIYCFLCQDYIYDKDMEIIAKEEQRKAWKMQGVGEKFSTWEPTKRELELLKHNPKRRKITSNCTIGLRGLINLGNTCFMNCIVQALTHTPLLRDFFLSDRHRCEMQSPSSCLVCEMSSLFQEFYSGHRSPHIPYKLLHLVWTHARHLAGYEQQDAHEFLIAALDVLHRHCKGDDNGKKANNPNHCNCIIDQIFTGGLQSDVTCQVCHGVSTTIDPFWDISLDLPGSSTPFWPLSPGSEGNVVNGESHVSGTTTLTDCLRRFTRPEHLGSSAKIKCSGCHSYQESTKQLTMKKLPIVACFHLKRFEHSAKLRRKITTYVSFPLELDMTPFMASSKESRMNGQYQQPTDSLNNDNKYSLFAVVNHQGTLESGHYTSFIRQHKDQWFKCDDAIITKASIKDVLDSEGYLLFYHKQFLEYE
Procedure, shortened: as §1

[3] = molecular target: USP24 (UniProt Q9UPU5)
Sequence of USP24 (Q9UPU5 whole entry): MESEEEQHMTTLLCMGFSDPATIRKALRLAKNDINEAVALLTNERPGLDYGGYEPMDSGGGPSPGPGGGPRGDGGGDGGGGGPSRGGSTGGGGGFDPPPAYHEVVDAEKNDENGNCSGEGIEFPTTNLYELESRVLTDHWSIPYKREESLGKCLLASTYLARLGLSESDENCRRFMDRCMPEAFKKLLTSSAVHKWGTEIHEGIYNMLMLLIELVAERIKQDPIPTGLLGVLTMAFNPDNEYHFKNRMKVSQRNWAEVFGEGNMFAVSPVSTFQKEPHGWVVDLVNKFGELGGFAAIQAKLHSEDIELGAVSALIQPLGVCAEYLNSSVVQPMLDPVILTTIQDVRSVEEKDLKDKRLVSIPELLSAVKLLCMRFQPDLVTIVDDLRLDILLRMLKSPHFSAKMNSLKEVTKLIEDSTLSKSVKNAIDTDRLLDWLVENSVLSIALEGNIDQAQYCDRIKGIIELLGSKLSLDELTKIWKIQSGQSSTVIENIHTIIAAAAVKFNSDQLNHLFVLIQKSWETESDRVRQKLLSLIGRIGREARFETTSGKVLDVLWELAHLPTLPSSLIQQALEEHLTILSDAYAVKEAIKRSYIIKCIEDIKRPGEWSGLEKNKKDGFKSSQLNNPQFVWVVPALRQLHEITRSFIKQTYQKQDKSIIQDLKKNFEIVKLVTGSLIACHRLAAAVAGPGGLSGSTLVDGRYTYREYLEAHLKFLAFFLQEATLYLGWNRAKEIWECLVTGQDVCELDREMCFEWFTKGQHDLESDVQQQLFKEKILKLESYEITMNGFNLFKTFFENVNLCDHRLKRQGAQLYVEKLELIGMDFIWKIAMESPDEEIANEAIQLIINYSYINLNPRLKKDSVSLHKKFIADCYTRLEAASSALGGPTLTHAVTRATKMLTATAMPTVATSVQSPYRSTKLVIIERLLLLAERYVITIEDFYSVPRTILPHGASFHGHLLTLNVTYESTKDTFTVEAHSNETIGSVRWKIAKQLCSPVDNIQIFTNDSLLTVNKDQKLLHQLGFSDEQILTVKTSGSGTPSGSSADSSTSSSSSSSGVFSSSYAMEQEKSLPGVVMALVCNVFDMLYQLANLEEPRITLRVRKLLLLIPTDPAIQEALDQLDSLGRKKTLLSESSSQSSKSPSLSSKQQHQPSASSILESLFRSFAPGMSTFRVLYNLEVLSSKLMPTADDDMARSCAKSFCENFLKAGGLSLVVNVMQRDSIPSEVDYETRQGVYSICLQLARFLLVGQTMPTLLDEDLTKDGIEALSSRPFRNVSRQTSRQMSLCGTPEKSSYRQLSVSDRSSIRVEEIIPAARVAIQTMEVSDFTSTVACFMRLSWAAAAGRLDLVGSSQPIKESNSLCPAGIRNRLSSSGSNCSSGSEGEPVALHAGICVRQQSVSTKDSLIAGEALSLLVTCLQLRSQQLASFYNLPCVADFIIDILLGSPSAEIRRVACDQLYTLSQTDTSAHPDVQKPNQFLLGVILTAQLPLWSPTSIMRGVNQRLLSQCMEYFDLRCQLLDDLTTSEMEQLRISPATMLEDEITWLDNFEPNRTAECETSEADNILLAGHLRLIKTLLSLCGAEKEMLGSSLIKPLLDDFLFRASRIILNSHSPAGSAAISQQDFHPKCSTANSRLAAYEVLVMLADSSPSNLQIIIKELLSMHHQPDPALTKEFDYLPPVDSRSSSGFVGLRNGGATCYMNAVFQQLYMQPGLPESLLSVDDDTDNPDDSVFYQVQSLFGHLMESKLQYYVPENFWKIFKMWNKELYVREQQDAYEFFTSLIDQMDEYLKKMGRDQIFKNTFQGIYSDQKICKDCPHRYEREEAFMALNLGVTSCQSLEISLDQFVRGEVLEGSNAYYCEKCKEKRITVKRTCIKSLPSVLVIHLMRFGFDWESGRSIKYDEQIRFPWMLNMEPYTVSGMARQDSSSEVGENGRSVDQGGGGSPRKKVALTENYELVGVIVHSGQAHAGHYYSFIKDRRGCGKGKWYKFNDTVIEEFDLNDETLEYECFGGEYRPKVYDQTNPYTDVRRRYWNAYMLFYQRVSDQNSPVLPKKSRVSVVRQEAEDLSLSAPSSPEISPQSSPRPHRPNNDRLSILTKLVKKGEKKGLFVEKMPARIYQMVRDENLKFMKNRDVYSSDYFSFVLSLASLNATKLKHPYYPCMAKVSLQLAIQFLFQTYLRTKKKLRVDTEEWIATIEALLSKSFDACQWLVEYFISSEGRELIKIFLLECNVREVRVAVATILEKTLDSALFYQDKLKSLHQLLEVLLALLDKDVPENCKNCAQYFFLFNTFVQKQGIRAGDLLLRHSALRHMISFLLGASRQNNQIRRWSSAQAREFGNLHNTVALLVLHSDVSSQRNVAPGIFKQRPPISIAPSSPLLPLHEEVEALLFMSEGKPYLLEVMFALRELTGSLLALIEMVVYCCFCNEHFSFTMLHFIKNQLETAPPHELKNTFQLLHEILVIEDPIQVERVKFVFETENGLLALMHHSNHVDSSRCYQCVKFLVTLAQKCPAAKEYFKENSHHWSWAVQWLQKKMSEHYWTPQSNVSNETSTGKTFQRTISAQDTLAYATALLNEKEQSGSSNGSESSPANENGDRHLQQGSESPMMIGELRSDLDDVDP
Procedure, shortened: as §1

[4] = molecular target: T3, USP25 (UniProt Q9UHP3)
T3 sequence (whole entry): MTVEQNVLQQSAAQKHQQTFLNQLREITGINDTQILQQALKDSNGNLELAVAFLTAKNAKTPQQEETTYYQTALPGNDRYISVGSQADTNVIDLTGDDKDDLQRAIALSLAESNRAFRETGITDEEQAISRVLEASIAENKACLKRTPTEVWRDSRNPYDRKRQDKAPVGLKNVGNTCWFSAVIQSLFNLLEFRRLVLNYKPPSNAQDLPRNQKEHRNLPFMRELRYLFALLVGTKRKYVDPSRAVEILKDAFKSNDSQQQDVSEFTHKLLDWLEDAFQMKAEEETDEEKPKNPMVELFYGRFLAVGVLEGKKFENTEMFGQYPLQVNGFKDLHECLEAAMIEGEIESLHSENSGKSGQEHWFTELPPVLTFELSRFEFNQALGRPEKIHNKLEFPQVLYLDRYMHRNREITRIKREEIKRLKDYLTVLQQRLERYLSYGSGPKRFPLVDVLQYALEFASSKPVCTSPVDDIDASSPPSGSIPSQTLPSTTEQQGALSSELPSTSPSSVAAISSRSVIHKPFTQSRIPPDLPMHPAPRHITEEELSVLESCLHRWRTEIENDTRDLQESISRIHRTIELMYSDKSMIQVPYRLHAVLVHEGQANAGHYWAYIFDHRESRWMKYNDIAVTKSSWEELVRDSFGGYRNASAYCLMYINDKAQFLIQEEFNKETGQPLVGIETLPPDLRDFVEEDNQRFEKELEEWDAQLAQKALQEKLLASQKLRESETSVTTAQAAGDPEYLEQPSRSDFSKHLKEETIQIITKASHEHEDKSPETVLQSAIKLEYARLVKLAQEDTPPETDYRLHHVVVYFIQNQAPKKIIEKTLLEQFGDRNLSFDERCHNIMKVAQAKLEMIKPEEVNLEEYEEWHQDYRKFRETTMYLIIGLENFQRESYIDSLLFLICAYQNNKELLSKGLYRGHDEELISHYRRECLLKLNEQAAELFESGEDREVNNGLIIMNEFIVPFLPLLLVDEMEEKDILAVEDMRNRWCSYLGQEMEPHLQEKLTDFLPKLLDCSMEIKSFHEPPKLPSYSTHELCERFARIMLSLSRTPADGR
Procedure, shortened: as §1

[5] = molecular target: T4, USP28 (UniProt Q96RU2)
T4 sequence (whole entry): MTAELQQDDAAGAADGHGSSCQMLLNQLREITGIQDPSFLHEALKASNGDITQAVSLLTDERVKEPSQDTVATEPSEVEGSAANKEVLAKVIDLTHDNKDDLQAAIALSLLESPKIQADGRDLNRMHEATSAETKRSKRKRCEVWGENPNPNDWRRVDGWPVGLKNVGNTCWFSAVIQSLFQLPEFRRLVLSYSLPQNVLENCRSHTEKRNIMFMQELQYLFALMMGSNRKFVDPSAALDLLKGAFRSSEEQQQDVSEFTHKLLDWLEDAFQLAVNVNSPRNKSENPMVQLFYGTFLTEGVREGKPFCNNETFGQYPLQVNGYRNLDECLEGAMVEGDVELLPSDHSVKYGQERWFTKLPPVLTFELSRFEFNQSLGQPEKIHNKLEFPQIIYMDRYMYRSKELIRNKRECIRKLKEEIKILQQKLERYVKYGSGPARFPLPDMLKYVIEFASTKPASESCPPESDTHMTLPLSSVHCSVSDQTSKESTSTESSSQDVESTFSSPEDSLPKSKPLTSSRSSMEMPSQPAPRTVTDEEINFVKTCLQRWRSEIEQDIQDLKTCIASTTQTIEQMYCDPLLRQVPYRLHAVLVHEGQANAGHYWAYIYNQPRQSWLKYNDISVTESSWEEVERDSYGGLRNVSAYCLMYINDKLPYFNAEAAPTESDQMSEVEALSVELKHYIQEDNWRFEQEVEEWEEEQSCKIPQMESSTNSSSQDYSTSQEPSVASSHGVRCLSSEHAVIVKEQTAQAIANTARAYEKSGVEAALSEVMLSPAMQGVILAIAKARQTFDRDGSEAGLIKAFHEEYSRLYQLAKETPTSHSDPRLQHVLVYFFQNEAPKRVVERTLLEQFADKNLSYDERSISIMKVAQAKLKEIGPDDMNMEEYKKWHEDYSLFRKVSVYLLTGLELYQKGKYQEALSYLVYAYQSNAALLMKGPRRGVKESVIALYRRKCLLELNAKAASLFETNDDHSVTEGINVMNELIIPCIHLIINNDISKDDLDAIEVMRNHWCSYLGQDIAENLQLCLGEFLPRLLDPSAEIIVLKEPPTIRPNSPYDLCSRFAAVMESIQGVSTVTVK
Procedure, shortened: as §1

Measured: log2 ratio of Biotin-Ahx-Ub-VS probe labelling

CCN(C(=O)CCl)C1CCS(=O)(=O)C1 (stereo not given)
inactive: [1] 0.00457 | [2] -0.0368 | [3] 0.0946 | [4] -0.0672 | [5] -0.106

— the supplement of paper PMC11732987, “Enantioselective OTUD7B fragment discovery through chemoproteomics screening and high-throughput optimisation” (Communications Chemistry, 2025)
